For 73 compounds, z-score results are on record in PubChem BioAssay AID488969 (Vanderbilt High Throughput Screening Facility, 2010).

In all, about 110,000 compounds were measured (“z-score”: median about -0.1, highest 2% from about 2 on). For the sample, the highest values were picked, then their nearest neighbours and some compounds at random. Calls of active or inactive are those of the source.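 How the source made its calls: active means z-score in the third read window above 3 or below -3; inactive means the rest.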

The target of the test is Metabotropic glutamate receptor 8 (Rattus norvegicus) (UniProt P70579). Briefly: mGluR8 Gi/Go-coupled signaling modulation – cell-based, rat, thallium flux, HTS, primary screen (AID 488969). The note with it: HEK293 rat mGluR8, GIRK (G protein-gated inwardly rectifying potassium channel) thallium flux, FluoZin2; at 10 µM; stronger effect = higher value; submaximal glutamate (EC20) added with thallium.
Chain of Metabotropic glutamate receptor 8 (Rattus norvegicus) (P70579 whole entry, looked up): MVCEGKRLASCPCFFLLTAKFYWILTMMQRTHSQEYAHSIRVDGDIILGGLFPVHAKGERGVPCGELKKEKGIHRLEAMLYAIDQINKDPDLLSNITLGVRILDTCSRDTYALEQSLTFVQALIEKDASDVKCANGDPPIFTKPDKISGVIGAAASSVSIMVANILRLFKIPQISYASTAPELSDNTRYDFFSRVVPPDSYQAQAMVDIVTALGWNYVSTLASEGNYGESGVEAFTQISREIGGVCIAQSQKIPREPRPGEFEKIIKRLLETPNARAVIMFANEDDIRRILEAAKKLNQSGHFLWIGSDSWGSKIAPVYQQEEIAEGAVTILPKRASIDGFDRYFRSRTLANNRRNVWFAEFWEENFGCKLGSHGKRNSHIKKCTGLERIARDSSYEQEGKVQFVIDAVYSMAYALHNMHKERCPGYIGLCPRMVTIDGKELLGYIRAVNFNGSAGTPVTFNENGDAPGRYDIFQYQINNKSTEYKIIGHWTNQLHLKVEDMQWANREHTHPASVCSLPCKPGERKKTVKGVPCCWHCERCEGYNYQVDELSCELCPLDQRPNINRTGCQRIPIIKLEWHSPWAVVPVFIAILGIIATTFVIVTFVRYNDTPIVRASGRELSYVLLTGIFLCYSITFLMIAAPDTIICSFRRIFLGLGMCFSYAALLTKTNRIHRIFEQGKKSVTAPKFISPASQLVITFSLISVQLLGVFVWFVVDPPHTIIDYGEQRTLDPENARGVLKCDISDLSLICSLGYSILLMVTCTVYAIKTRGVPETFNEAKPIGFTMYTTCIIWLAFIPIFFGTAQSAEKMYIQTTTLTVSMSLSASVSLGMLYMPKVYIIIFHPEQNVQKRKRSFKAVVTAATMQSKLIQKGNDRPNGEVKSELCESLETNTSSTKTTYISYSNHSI
Compound `CC1CCN(c2nc3c(c(=O)[nH]c(=O)n3C)n2CCSc2nc3ccccc3o2)CC1` returned a z-score of 0.0449.

Consider `O=C(Nc1ccc(F)cc1)NC1CCCCC1`, for which the z-score stood at 0.532.

For the compound `CC(c1ccc(Cl)cc1)n1c(-c2ccc3ccccc3n2)n[nH]c1=S` (stereo not drawn), the z-score is 7.23 (active).

With `Cc1ccc(CNC(=O)C(=O)NCCC2=CCCCC2)cc1`, the z-score is -0.102.

On to `CN1CCc2nc(SCc3ccc(Cl)cc3)c(C#N)c(-c3cccs3)c2C1`, for which the z-score was 0.101.

Regarding `O=C(NC(=S)NC1CC1)c1cccnc1`, the z-score was 0.798.

On to `O=C(O)CCc1ccc(-c2ccc(F)cc2)n1NC(=O)c1ccco1`, for which the z-score came out at 0.168.

The compound `Cc1ccc(Cl)cc1NC(=O)c1cnn2c1NC(c1ccco1)CC2C(F)(F)F` (stereo not drawn) showed a z-score of -0.148.

Regarding `CCN1CCN(c2ncnc3c2cnn3-c2ccccc2)CC1`, the z-score is 0.0325.

As for `Cc1ccccc1OCC(O)Cn1nnc2ccccc21` (stereo not drawn), the z-score was -0.244.

Compound `COc1ccc(/C(O)=C/C(=O)C(=O)NNC(=O)C(O)(c2ccccc2)c2ccccc2)cc1` registered a z-score of -0.343.

In the case of `O=C(COC(=O)c1cccc(N2C(=O)c3ccccc3C2=O)c1)Nc1ccccc1`, the z-score was 5.13 (active).

For `CSc1cccc(NC(=O)CN(c2ccccc2)S(=O)(=O)N(C)C)c1`, the z-score was 3.6 (active).

Take `CC(=O)c1cc2c(cc1NC(=O)CN1CCCCC1C)OCO2` (stereo not drawn): the z-score is -0.0192.

As for `CCCCNC(=S)NC(=O)c1ccccc1Br`, the z-score is 6.17 (active).

In the case of `FC(F)(F)c1ccc(Cl)c(NC(=S)N/N=C/c2ccccc2C(F)(F)F)c1`, the z-score was 1.14.

The compound `Cc1cccc(CC2CC(=O)N(c3ncccn3)C2=O)c1` (stereo not drawn) returned a z-score of -0.533.

For `CCOC(=O)C(NC(=O)CC)(Nc1nc2c(s1)CCCC2)C(F)(F)F` (stereo not drawn), the z-score came out at -0.0129.

In turn, `CCOC(=O)c1nn(-c2ccc(C)c(C)c2)c(=O)c2c(N)scc12` registered a z-score of -0.137.

`C=CCSC1=N/C(=C\c2ccsc2)C(=O)S1` had a z-score of -0.538.

The compound `O=C(O)c1ccc(NC(=S)NC2CCCCC2)cc1` had a z-score of 0.13.

`Cc1cc(C)nc(-n2nc(C)cc2Nc2ccccc2)n1` came in with a z-score of -0.115.

As for `Cc1ccccc1C(=O)Oc1cccc(Nc2ncnc3ccccc23)c1`, the z-score is -1.4.

The compound `CC(Sc1nnc(-c2ccc(Cl)cc2Cl)n1Cc1ccccc1)C(=O)Nc1nccs1` (stereo not drawn) yielded a z-score of -1.54.

For `CCn1c(SCC(=O)Nc2ccccc2OC)nc2ccccc2c1=O`, the z-score is -0.373.

For the compound `CCOC(=O)c1sc(C)c(C(=O)NCC(C)(C)CN(C)C)c1N`, the z-score is 0.753.

Regarding `COc1ccccc1/C=C/C=N/N1CCN(Cc2cccc3ccccc23)CC1`, the z-score is -0.494.

`COC(=O)c1sccc1NC(=S)N1CCN(c2ccccc2)CC1`: the z-score was -0.397.

Compound `CC(=O)/C(=N/Nc1ccccc1)Sc1nnc(C(O)c2ccccc2)n1-c1ccccc1` (stereo not drawn) came in with a z-score of -0.33.

For the compound `Cc1ccc(/C=N/NC(=S)N2CCOCC2)cc1`, the z-score is 4.72 (active).

In the case of `Cc1nc(-c2ccccc2)sc1C(=O)CSc1ccc(Br)cc1`, the z-score stood at -0.108.

`COC(=O)c1nnn(CC(=O)Nc2cc(Cl)ccc2C)c1C(=O)OC` showed a z-score of -0.484.

With `COc1ccc2cc(Br)ccc2c1CC(=O)NC1CC(C)(C)NC(C)(C)C1`, the z-score was 3.91 (active).

The compound `CCOC(=O)CCSc1nc(C)c2cc(OC)ccc2n1` came in with a z-score of -0.0662.

Turning to `CC1Cc2ccccc2N1C(=O)COC(=O)Cn1cnc2ccccc2c1=O` (stereo not drawn), the z-score is -0.55.

Turning to `Cc1ccccc1C(=O)N/N=C/c1ccc([N+](=O)[O-])s1`, the z-score was found to be 2.95.

Compound `CCC(Sc1nc2ccc(C)cc2[nH]1)C(=O)O` (stereo not drawn) registered a z-score of 0.179.

The compound `O=C(NCc1cccnc1)c1cccc(C(F)(F)F)c1` yielded a z-score of -0.793.

`COc1ccc(-n2cc(C(=O)O)c3ccccc3c2=O)cc1`: the z-score was determined as 2.28.

On to `Fc1ccccc1NC(=S)Nc1ccc(Br)cc1`, for which the z-score came out at 0.657.

`Cc1cccc(OCC(=O)Nc2ccc(N3CCN(C(=O)c4ccccc4)CC3)cc2)c1` registered a z-score of -0.0735.

In turn, `Cc1cccc(C(=O)Nc2nc(C)c(C(=O)Nc3ccc4c(c3)CCC4)s2)c1` returned a z-score of -0.0981.

In turn, `c1nnnn1C12CC3CC(CC(C3)C1)C2` displayed a z-score of 0.487.

With `CCCCn1c(-c2ccoc2C)n[nH]c1=S`, the z-score was 0.216.

As for `CCOC(=O)c1c(C)n(C)c2ccc(O)c(CN(CC)CC)c12`, the z-score is -2.05.

For `Cc1cc(C)[n+]2n1C(=O)C(c1ccccc1)=C2[O-]`, the z-score was 2.57.

Turning to `Cc1cccc(-c2nc(CSCC(=O)N3CCN(c4ccccn4)CC3)c(C)o2)c1`, the z-score was -1.37.

Compound `COc1ccc(C(=O)NC(=S)N2CCN(c3ccc([N+](=O)[O-])cc3)CC2)cc1` displayed a z-score of 0.274.

In the case of `Cc1onc(-c2ccccc2Cl)c1C(=O)NC1CCS(=O)(=O)C1` (stereo not drawn), the z-score worked out at -0.0472.

On to `CCOc1c(Cl)cc(Cl)cc1CNCCNCCO`, for which the z-score was determined as 0.738.

On to `N#Cc1c(N)nc2c3c(sc(=N)c2c1N)NC(=O)CC3c1ccccc1` (stereo not drawn), for which the z-score was -0.0395.

Consider `Cc1ccc(N(C(C)C(=O)Nc2ccc(S(=O)(=O)N3CCOCC3)cc2)S(C)(=O)=O)cc1` (stereo not drawn), for which the z-score was 0.137.

In the case of `CCN(CC)c1nc2nonc2nc1N(CC)CC`, the z-score was determined as 2.53.

On to `Cc1sc2ncnc(SCc3ccco3)c2c1C`, for which the z-score is 3.43 (active).

With `O=c1c2[nH]c3ccccc3c2ncn1C1CCCCC1`, the z-score amounted to 0.256.

Consider `CC(C)C(=O)NC(=S)Nc1nnn(C)n1`, for which the z-score is 0.169.

Regarding `COc1ccc(-c2cn3c(C)c(C(=O)N4CCN(c5ccc(F)cc5)CC4)sc3n2)cc1`, the z-score is 0.116.

`CCOC(=O)c1c(NC(=O)C2C3C=CC(CC3)C2C(=O)O)sc(C)c1C` (stereo not drawn) displayed a z-score of 0.959.

Compound `CCSc1nnc(NC(=O)C(CC)(C(F)(F)F)C(F)(F)F)s1` had a z-score of -0.322.

With `O=C(NCC1CCCO1)c1ccc(CS(=O)(=O)c2c(Cl)cccc2Cl)o1` (stereo not drawn), the z-score was -0.0453.

Consider `COC(=O)[C@H](C)NC(=O)Nc1cccc(C)c1`, for which the z-score worked out at -0.0554.

Consider `CN(C)C(CNS(=O)(=O)c1ccc(Cl)cc1)c1cccnc1` (stereo not drawn), for which the z-score came to -0.0299.

For the compound `CCOc1ccc(NCc2cc3c(C(C)(C)C)nn(-c4ccccc4)c3[nH]c2=O)cc1`, the z-score was -0.079.

`O=C(Nc1ccc(F)cc1F)c1ccc(-n2cncn2)nc1`: the z-score is -0.0309.

For the compound `COC(=O)c1ccc(CSc2nnc(Nc3ccccc3OC)s2)o1`, the z-score was 4.01 (active).

On to `COC(=O)c1ccccc1NC(=O)C1CC(c2ccccc2O)=NO1` (stereo not drawn), for which the z-score was found to be 2.57.

`O=[N+]([O-])c1ccc(Cl)c(/C=N/N2CCN(c3ccccc3)CC2)c1` yielded a z-score of -0.188.

Turning to `O=c1oc(-c2ccc(Br)o2)nc2ccccc12`, the z-score was 5.63 (active).

In the case of `Cc1ccc(CNC(=S)Nc2ccc(OC(F)F)cc2C)cc1`, the z-score is -0.531.

Turning to `Cc1ccc(C(=O)Oc2ccc(Cl)c3cccnc23)cc1[N+](=O)[O-]`, the z-score is 0.387.

`C=CCSc1nnc(NC(=O)CSc2ccccn2)s1` displayed a z-score of -0.421.

For `Cc1ccc(-n2c(=S)[nH]c3c(oc4ccccc43)c2=O)cc1`, the z-score stood at 0.618.

Turning to `O=C(NCC1CCCO1)C(c1cccs1)N(C(=O)Cn1nnc(-c2cccs2)n1)C1CCCC1` (stereo not drawn), the z-score was -0.378.
